Test results reported in PubChem BioAssay (NCI).
The panel holds about 83,000 compounds, 20% with a hit somewhere; the sample as a whole holds those more often.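 In brief: 96-well plates, 48 h treatment, single concentration, percent growth endpoint.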 Unmarked numbers belong to inactive results. Active and inactive are the calls of the source. How the source made its calls: active means growth percent below 10; inactive means the rest.

Experiments:
Test in all cases: NCI-60 one-dose screen, 48 h (100 = growth as untreated, 0 = no growth, -100 = all killed)
Conditions in all cases: 10 µM
T-47D breast = tested on: T-47D breast
BT-549 breast = tested on: BT-549 breast
MDA-MB-435 melanoma = tested on: MDA-MB-435 melanoma
SW-620 colon = tested on: SW-620 colon
MCF7 breast = tested on: MCF7 breast
HCT-116 colon = tested on: HCT-116 colon
HCC-2998 colon = tested on: HCC-2998 colon
KM12 colon = tested on: KM12 colon

Compound | growth (T-47D breast) | growth (BT-549 breast) | growth (MDA-MB-435 melanoma) | growth (SW-620 colon) | growth (MCF7 breast) | growth (HCT-116 colon) | growth (HCC-2998 colon) | growth (KM12 colon)
Cc1noc(C)c1-c1ccc2nc(NC(=O)[C@H]3CCN(C#N)C3)cn2c1 | 54.8% | 76.3% | 81.7% | 83.6% | 71.1% | 82.1% | 90.4% | 91.3%
COCc1cc2c(cc1Br)OCO2 | 98.4% | 105% | 108% | 103% | 96.4% | 98.6% | 95.9% | 104%
COC(=O)c1c(C)nc(Nc2nc3ccccc3s2)nc1-c1ccc(Cl)cc1Cl | 105% | 101% | 111% | 104% | 78.5% | 98.4% | 108% | 103%
CCNC(=S)NN | 47.2% | 117% | 93.7% | 83.2% | 5.44% (active) | 10.4% | 94.7% | 109%
COc1ccc(-n2nnc3c(sc4ccccc43)c2=O)cc1 | 35.5% | 102% | 69% | 83.9% | 80.4% | 5.85% (active) | 74.9% | 70.2%
C[C@@H]1N=C(c2ccc(Br)cc2)Nc2nc3ccccn3c2C1=O | 67.2% | 49.3% | -13% (active) | 38% | 20.9% | 29.2% | 69% | 29.6%
Nc1ncc(-c2ccc(C(F)(F)F)cc2)c(NC2CCCCCC2)n1 | 20.5% | 48.3% | 37.1% | 37.4% | 25% | 26.3% | 35.1% | 31.6%
CCCCCN(CCCCC)C(C)C(O)c1ccc2cc(Cl)c3ccccc3c2c1 (stereo unspecified) | 83.8% | 110% | 103% | 80% | 90.6% | 65.7% | 97.6% | 103%
O=C(O)c1ccccc1C(=O)c1cccc2c(F)cccc12 | 94.5% | 103% | 112% | 106% | 93.5% | 103% | 105% | 111%
NC1CCC(Nc2nc(NCc3ccc(-c4cccs4)nc3)c3ncn(C4CCCC4)c3n2)CC1 (stereo unspecified) | -22.9% (active) | -27.4% (active) | -53.2% (active) | 6.7% (active) | -34% (active) | 0.721% (active) | -43.1% (active) | 5.58% (active)
CCCCN(CCCC)c1ccc(C(=NC(C)CCCN(CC)CC)c2ccc(N(C)C)cc2)cc1 (stereo unspecified) | -55.8% (active) | -27.2% (active) | -87.5% (active) | -66.7% (active) | -80.9% (active) | -81.5% (active) | -59% (active) | -14.3% (active)
O=C(/C=C/c1nnc2n(Cc3ccccc3)c(=O)c3c4c(sc3n12)CCCC4)c1ccccc1 | -39.2% (active) | 82.4% | 93.2% | 9.38% (active) | 64.3% | 44.1% | 87.8% | 55.2%
Cn1c(N)c(N=Cc2ccccc2)c(=O)n(C)c1=O | 108% | 102% | 114% | 107% | 103% | 92.8% | 104% | 115%
S=C(Cc1ccc(-c2ccccc2)cc1)N1CCOCC1 | 85.5% | 96.6% | 98.6% | 103% | 95.3% | 98.6% | 103% | 99.3%
COc1ccc(-c2cc(/C=C3\C(=O)Nc4cc(Cl)ccc43)[nH]n2)cc1 | 47.8% | 63.5% | -36.7% (active) | 19.9% | 11.7% | 26.2% | 56.7% | 19.2%
Nc1nc2c(ncn2C2OC3COP(=O)(O)OC4C(COP(=O)(O)OC2C3O)OC(n2cnc3c(N)ncnc32)C4O)c(=O)[nH]1 (stereo unspecified) | 84.4% | 90% | 105% | 107% | 109% | 94% | 99.3% | 104%
CCCOCC(O)CNCCN (stereo unspecified) | 103% | 110% | 98.5% | 98.9% | 97.4% | 104% | 131% | 122%
O=C(Nc1cccc([N+](=O)[O-])c1)NN1CCCCCC1 | 81.7% | 107% | 102% | 95.9% | 100% | 94.3% | 94.8% | 98.7%
Cc1nc2ccc(-n3c(-c4ccc(Cl)cc4)nc4ccccc4c3=O)cc2n1Cc1ccccc1 | 78.8% | 83.3% | 97.2% | 93.7% | 85% | 93% | 107% | 97.8%
FC(F)(F)c1ccc(-c2ncc(-c3ccc(C(F)(F)F)cc3)c(NCc3cc(C(F)(F)F)cc(C(F)(F)F)c3)n2)cc1 | 28.1% | 79.4% | 68.3% | 59.7% | 54.9% | 24.4% | 77.2% | 44.7%
O=C1CC[C@@H](C(=O)N[C@H]2CSSC[C@@H](C(=O)NCCc3ccccc3)NC(=O)[C@H](Cc3ccccc3)NC(=O)[C@@H]3CCCN3C(=O)[C@@H]3CCCN3C2=O)N1 | 25.3% | 106% | 109% | 102% | 95.8% | 95.8% | 94.3% | 105%
C=CCn1c(C)nc2cc(Nc3nc(Nc4ccc5nc(C)n(CC=C)c5c4)c4ccccc4n3)ccc21 | -60.3% (active) | -84% (active) | -76% (active) | -76.2% (active) | -89.3% (active) | -96.5% (active) | -96.1% (active) | -93.2% (active)
O=C(CCl)N1c2ccccc2Sc2ccc3ccccc3c21 | -68.2% (active) | -40.9% (active) | -34.7% (active) | -65.6% (active) | 10% (active) | -99.6% (active) | -94.4% (active) | -77.5% (active)
COc1ccc(-c2nc3sc(-c4ccccc4)c(-c4ccccc4)n3c2/C=C/c2ccc(F)cc2)cc1 | 77.6% | 112% | 97.1% | 95.5% | 73.8% | 77.3% | 92.8% | 90.7%
O=C(COc1ccc(-c2nc3ccccc3[nH]2)cc1)N=Nc1c(O)[nH]c2ccccc12 | 59% | 106% | 69.8% | 85.6% | 42.5% | 40.9% | 109% | 58.2%
O=C(O)CNS(=O)(=O)c1ccc(OCCOc2ccc(S(=O)(=O)NCC(=O)O)cc2)cc1 | 93.5% | 105% | 113% | 103% | 98.6% | 103% | 98.1% | 99.5%
CCOC(=O)c1cc2c(n1Cc1ccccc1)-c1oncc1CC2 | 93.8% | 92.7% | -27.4% (active) | 32.9% | 80.3% | 89% | 83.6% | 31.4%
